Assay [1] deals with Estrogen receptor (Homo sapiens) (UniProt P03372). In words: qHTS assay to identify small molecule antagonists of the estrogen receptor alpha (ER-alpha) signaling pathway using the BG1 cell line in the presence of 0.1 nM 17-beta-estradiol (AID 1259244). Also: nearly all actives have a fitted effect of over 50% in size. Also: potency is read from the fitted curve at half-maximal effect. In a few lines:
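Luciferase luminescence (ONE-Glo, 30 min at room temperature) was read after 22 hr at 37C exposure to compounds plus 17beta-estradiol at 0.1 nM final. Cells were VM7Luc4E2 with endogenous ER-alpha and an ERE-driven luciferase, pre-cultured 5 days in hormone-depleted medium.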
Background: Quantitative high-throughput screening tests each substance at several concentrations.

Assay [2] in a line: qHTS assay to identify small molecule HDAC inhibitors (AID 1259364). Also: nearly all actives have a fitted effect of over 45% in size. Also: potency is read from the fitted curve at half-maximal effect. In a few lines:
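Luminescence read after 30 min room-temperature HDAC-Glo incubation measures cellular class I/II HDAC activity. Compounds were applied for 2 hr at 37 C to HCT-116 wild-type cells seeded the day before.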

The nature of assay [3]: qHTS assay to identify small molecule HDAC inhibitors - cell viability counter screen (AID 1259365). Also: series mostly up to about 92 µM; nearly all actives have a fitted effect of over 50% in size. In a few lines: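 Luminescence from CellTiter-Glo, developed 30min at room temperature, reports viability of wild-type HCT-116 cells treated 2hr with compounds at 37 C and 5% CO2 after overnight plating.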
Assay [4] can be described thus: qHTS assay to identify small molecule agonists of the sonic hedgehog signaling (Shh) pathway - cell viability counter screen (AID 1259366). Also: nearly all actives have a fitted effect of over 50% in size. Also: potency is read from the fitted curve at half-maximal effect. In a few lines:
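Cytotoxicity counter screen run in the same wells as the Shh reporter assay. NIH/3T3 cells carrying a Gli1 response element–driven luciferase were treated with DMSO-dissolved compounds for 24hr, and live-cell protease activity was measured with CellTiter-Fluor.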

Assay [5] in a line: qHTS assay to identify small molecule antagonists of the sonic hedgehog signaling (Shh) pathway - cell viability counter screen (AID 1259367). Also: nearly all actives have a fitted effect of over 55% in size. Also: potency is read from the fitted curve at half-maximal effect. In a few lines:
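CellTiter-Fluor signal in conditioned medium-stimulated 3T3 Gli1-Luc cells, 23 hr compound exposure, 37C.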

Assay [6] in a line: qHTS assay to identify small molecule antagonists of the sonic hedgehog signaling (Shh) pathway (AID 1259369; calls by dose curve; also: nearly all actives have a fitted effect of over 45% in size; also: potency is read from the fitted curve at half-maximal effect). The method in brief:
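Antagonist mode: compound added to 3T3 Gli1-Luc cells followed by conditioned-medium stimulation, 24 h at 37 C, 5% CO2. Inhibition taken as loss of Gli1-driven luciferase luminescence.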

Assay [7] is described as follows: qHTS assay to identify small molecule antagonists of the androgen receptor (AR) signaling pathway using the MDA cell line in the presence of 0.5 nM R1881 - cell viability counter screen (AID 1259242). Also: nearly all actives have a fitted effect of over 45% in size. Also: potency is read from the fitted curve at half-maximal effect. In a few lines: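 Live-cell protease activity was measured by CellTiter-Fluor fluorescence after 30 min. Before that, MDA-kb2 MMTV-luciferase cells had 16 hr at 37C without CO2, exposed to test compounds and 0.5 nM R1881 final.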

Assay [8] is described as follows: qHTS assay to identify small molecule agonists of the sonic hedgehog signaling (Shh) pathway (AID 1259368; calls by dose curve;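 also: NIH/3T3-derived 3T3Gli1-Luc cells carrying a stable Gli1-driven firefly luciferase reporter; series mostly up to about 92 µM; nearly all actives have a fitted effect of over 15% in size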). In a few lines:
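Luminescence was read after 30 min at room temperature with luciferase reagent. Before that, 3T3Gli1-Luc cells (NIH/3T3 clone, stable Gli1-Luc reporter; 2,000/well) were exposed to compounds for 24 hr at 37C, 5% CO2, compounds being added 4 hr post-plating.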

In assay [9] the target is Androgen receptor (Homo sapiens) (UniProt P10275). In words: qHTS assay to identify small molecule antagonists of the androgen receptor (AR) signaling pathway using the MDA cell line in the presence of 0.5 nM R1881 (AID 1259243). Also: potency is read from the fitted curve at half-maximal effect; nearly all actives have a fitted effect of over 50% in size. The method in brief: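 Luminescent reporter readout (ONE-Glo, 30 min, room temperature) after 16 hr co-treatment of MDA-kb2 cells with test compounds and 0.5 nM R1881 final, at 37C without CO2. The MMTV-driven luciferase responds to both AR and GR.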
Androgen receptor (Homo sapiens), sequence (P10275 whole entry, looked up): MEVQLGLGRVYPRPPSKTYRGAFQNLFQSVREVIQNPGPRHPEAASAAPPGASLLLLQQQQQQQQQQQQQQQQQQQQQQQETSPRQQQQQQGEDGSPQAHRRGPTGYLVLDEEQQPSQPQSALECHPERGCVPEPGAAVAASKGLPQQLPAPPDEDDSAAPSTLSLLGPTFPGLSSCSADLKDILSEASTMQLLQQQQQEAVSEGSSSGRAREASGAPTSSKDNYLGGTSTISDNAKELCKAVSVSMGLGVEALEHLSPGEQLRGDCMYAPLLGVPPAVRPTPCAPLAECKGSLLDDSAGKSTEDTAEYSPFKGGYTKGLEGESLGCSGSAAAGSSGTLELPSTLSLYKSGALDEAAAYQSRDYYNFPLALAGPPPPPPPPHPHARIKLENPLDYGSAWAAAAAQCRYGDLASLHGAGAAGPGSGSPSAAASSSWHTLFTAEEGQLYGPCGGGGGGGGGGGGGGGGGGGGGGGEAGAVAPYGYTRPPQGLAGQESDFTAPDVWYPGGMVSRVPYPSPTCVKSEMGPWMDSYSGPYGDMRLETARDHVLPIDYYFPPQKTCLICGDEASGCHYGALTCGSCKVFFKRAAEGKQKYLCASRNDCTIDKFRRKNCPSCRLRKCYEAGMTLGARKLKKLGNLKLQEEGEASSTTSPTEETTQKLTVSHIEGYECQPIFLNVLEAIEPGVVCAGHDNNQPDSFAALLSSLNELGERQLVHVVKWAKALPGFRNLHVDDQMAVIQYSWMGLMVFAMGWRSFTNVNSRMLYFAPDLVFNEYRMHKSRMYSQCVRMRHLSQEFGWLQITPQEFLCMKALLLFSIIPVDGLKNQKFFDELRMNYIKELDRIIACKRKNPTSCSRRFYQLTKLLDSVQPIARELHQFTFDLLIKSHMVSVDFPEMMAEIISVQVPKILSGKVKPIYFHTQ

Inconclusive results are not listed. The source made the active and inactive calls. Unless noted, calls follow the shape of the dose curve; as a rule, active = well fitted curve in the direction sought with a large enough effect in the repeat runs; inconclusive = weak or mixed curves; inactive = no such curve, though single readings can be large; an effect the other way counts as inactive or inconclusive.

Estrogen receptor (Homo sapiens), sequence (P03372 whole entry, looked up): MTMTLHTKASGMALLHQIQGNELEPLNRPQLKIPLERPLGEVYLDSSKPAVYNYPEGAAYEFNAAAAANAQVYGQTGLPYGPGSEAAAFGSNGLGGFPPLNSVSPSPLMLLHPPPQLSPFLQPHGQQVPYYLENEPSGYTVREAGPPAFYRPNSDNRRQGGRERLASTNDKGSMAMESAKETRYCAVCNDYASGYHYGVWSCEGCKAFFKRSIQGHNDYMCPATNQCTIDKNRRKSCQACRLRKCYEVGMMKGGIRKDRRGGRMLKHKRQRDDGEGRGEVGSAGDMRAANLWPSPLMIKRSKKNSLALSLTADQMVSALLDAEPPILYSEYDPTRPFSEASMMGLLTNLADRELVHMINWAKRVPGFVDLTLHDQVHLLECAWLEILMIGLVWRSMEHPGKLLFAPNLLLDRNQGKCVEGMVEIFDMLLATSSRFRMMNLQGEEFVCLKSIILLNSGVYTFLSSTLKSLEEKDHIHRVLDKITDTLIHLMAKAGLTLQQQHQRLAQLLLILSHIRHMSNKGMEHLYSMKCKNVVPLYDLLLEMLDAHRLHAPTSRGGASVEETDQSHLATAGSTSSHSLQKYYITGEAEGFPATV

On to `Clc1cc(C(Cl)(Cl)Cl)cnc1Cl`, for which the Potency result in [1], in [2], in [3], in assay [4], in assay [5] and in assay [6] was “inactive” each time.

Consider `O=C(O)CC(Cl)C(=O)O` (configuration not stated), for which the Potency entry in assay [7], in [2], in [4], in assay [5], in assay [8] and in assay [6] was “inactive” each time.

For `O=C(Nc1ccccc1)Nc1cnns1`, the Potency entry in assay [7], in assay [4], in assay [5] and in assay [8] was “inactive” each time. Besides, the Potency in [2] was 30.6 µM (active).

`COC1=CC(=O)O[C@@H](CCc2ccccc2)C1`: the Potency entry in assay [7], in assay [3], in [5] and in assay [6] was “inactive” in each case.

Turning to `CC/C(=N\OC/C=C/Cl)C1=C(O)CC(C2CCOCC2)CC1=O` (configuration not stated), the Potency entry in assay [7], in assay [2], in assay [4], in assay [5], in [8] and in assay [6] was “inactive” each time.

Turning to `ClCCCCBr`, the Potency result in assay [7], in assay [2], in [3], in assay [5], in [8] and in assay [6] was “inactive” in each case.

With `C=CC[C@]1(O)CC[C@H]2[C@@H]3CCC4=CC(=O)CCC4=C3C=C[C@@]21C`, the Potency in [1] and in [6] was 13.3 µM (active) in each case. Moreover, the Potency entry in assay [2] and in [3] was “inactive” throughout.

Take `CCC(C)(NC(=O)c1cc(Cl)c(C)c(Cl)c1)C(=O)CCl` (configuration not stated): the Potency entry in assay [1], in assay [2], in assay [3] and in assay [6] was “inactive” in each case. The Potency in [4] is 43.5 µM (active); in assay [5], 21.8 µM (active).

On to `COc1nn(C(=O)NS(=O)(=O)c2ccccc2OC(F)(F)F)c(=O)n1C`, for which the Potency entry in [7], in [2], in assay [4], in assay [5] and in assay [8] was “inactive” throughout.

Regarding `CN1C[C@H](CNC(=O)OCc2ccccc2)C[C@@H]2c3cccc4c3c(cn4C)C[C@H]21`, the Potency result in assay [1], in [2], in [3], in [5] and in assay [8] was “inactive” throughout.

In the case of `CC(c1ccc(O)cc1)(c1ccc(O)cc1)c1ccc(O)cc1`, the Potency result in [7], in [2], in assay [3] and in assay [8] was “inactive” each time. In assay [4], the Potency is 61.1 µM (active).

Regarding `COC(C)(C)CCC[C@H](C)C/C=C/C(C)=C/C(=O)OC(C)C`, the Potency entry in assay [7], in assay [4], in [5], in [8] and in assay [6] was “inactive” in each case.

As to `CCOC(=O)COc1cc(-c2nn(C)c(OC(F)F)c2Cl)c(F)cc1Cl`, the Potency entry in assay [7], in assay [2], in assay [3], in [4], in assay [5] and in assay [6] was “inactive” each time.

For `CCOP(=O)(OCC)Oc1ccc([N+](=O)[O-])cc1`, the Potency entry in [7], in assay [2], in assay [3], in assay [8] and in assay [6] was “inactive” in each case.

On to `CC(C)(C)c1cc([N+](=O)[O-])cc([N+](=O)[O-])c1O`, for which the Potency in assay [7] was 12.2 µM (active); in assay [4], 21.6 µM (active); in [5], 24.3 µM (active); in assay [6] it was 6.84 µM (active). Besides, in [3], the Potency result was “inactive”.

For `CC1CC(CC2CCC(N)C(C)C2)CCC1N` (configuration not stated), the Potency entry in assay [1], in [2] and in assay [3] was “inactive” in each case.

`C/C(=C\c1ccccc1)[N+](=O)[O-]`: the Potency entry in assay [1], in [2], in assay [3] and in [8] was “inactive” throughout. In addition, the Potency in assay [4] was 15.4 µM (active).

For the molecule `Clc1cccc2ccccc12`, the Potency entry in [7], in [2], in assay [4], in assay [5] and in assay [8] was “inactive” throughout.

In the case of `O=C(Nc1ccccc1)Nc1ccnc(Cl)c1`, the Potency in assay [9] is 43.3 µM (active); in assay [1], 24.3 µM (active); in [2], 4.33 µM (active); in assay [6] it was 2.17 µM (active). The Potency result in [3] and in assay [8] was “inactive” throughout.

Regarding `CCCCN=C=O`, the Potency result in [7], in [2], in assay [3], in assay [4], in [5] and in [6] was “inactive” in each case.

Consider `II`, for which the Potency entry in [7], in [3], in assay [4], in assay [5], in assay [8] and in [6] was “inactive” in each case.

Regarding `O=Cc1ccc2c(c1)OCO2`, the Potency result in assay [7], in [2], in assay [3], in [4], in assay [5] and in [6] was “inactive” in each case.

For `CCC(Br)(CC)C(=O)NC(N)=O`, the Potency result in assay [7], in [2], in assay [4], in assay [5], in assay [8] and in assay [6] was “inactive” each time.

For the molecule `CO/N=C(/C(=O)OC)c1ccccc1COc1ccccc1C`, the Potency in [9] is 17.2 µM (active); in assay [6] it was 4.33 µM (active). Besides, the Potency entry in assay [1], in [2], in [3], in assay [4], in assay [5] and in assay [8] was “inactive” throughout.

As for `CC(C)(Cl)[N+](=O)[O-]`, the Potency entry in assay [7], in assay [2], in assay [3], in assay [4], in [5] and in assay [6] was “inactive” throughout.

With `CCc1ccc(C(=O)NN(C(=O)c2cc(C)cc(C)c2)C(C)(C)C)cc1`, the Potency entry in assay [7], in [2], in assay [8] and in [6] was “inactive” throughout. Besides, the figures for the Potency in assay [4] and in assay [5] were 2.17 µM (active) and 2.43 µM (active), respectively.

The record behind these values is PubChem BioAssay (Tox21).
